# Laboratory results published in article PMC7826789 (International Journal of Molecular Sciences, 2021).
compound,measurement,setting,value
COc1cc2ncnc(Nc3cccc(Cl)c3F)c2cc1O[C@H]1CC[C@H]([C@@H]2NCCNC2=O)CC1 [BI00133844],Kinases covered,SRC,SRC
CCCS(=O)(=O)Nc1ccc(F)c(-n2cc(-c3cncc(OC)c3)nn2)c1F [BI00865461],Kinases covered,SRMS,SRMS
COc1ccc2cc(-c3c(-c4ccncc4)nc(-c4ccc(S(C)(=O)=O)cc4C)n3C)ccc2c1 [SB-633825],Kinases covered,STK10,STK10
COc1cc2ncn(-c3cc(OCC4CCCO4)c(C(N)=O)s3)c2cc1OC (stereo not shown) [GSK204607],Kinases covered,STK10,STK10
CC(C)N1CC(=O)N(C)c2cnc(Nc3cccc(S(=O)(=O)CCN4CCOCC4)c3)nc21 [BI00009348],Kinases covered,STK16,STK16
same,Kinases covered,TAK1,TAK1
CNc1nc(-c2ccc3c(N)n[nH]c3c2)cc(N2C[C@@H](C(=O)Nc3ccccc3)CC[C@H]2C)n1 [GSK2298859],Kinases covered,STK17B,STK17B
C[C@@H]1CCNC(=O)c2cc3ccc(C(=O)Nc4nc5ccccc5n4CCCN(C)C)cc3n21 [BI00645435],Kinases covered,STK17B,STK17B
O=C(Nc1cccc(-c2nn3ncccc3c2-c2ccnc(Nc3cccnc3)n2)c1)c1c(F)cccc1F [GSK312879],Kinases covered,STK36,STK36
COC[C@@H](C)N[C@H]1CC[C@H](Nc2cc(-c3cccc(NCC4(C#N)CCOCC4)n3)c(Cl)cn2)CC1 [NVP-2],Kinases covered,TAOK3,TAOK3
CN(C)C/C=C/C(=O)Nc1ccc(C(=O)Nc2cccc(Nc3ncc(Cl)c(-c4c[nH]c5ccccc45)n3)c2)cc1 [THZ1],Kinases covered,TBK1,TBK1
COc1cc(-c2cncc(-c3cnn(C4CCNCC4)c3)c2)cc(OC)c1OC [K05908],Kinases covered,TGFBR1,TGFBR1
Cc1ccc(-c2cc(-c3c[nH]nc3-c3ccccn3)ccn2)cc1 [GW684088],Kinases covered,TGFBR1,TGFBR1
CCn1cc(-c2ccnc3[nH]c(-c4cccc(CN(C)C)c4)cc23)c(-c2ccc(NC(=O)N(C)C)cc2)n1 [GSK1070916],Kinases covered,TIE2,TIE2
CCS(=O)(=O)c1ccc(OC)c(Nc2ncc(-c3cccc(OC)c3)o2)c1 [GW580509X],Kinases covered,TNK1,TNK1
COc1cc(N2CCN(C)CC2)ccc1Nc1ncc2c(n1)N(C)c1ccccc1C(=O)N2 [XMD8-87],Kinases covered,TNK2,TNK2
CNS(=O)(=O)c1ccc(N(C)C)c(Nc2ncnc3cc(OC)c(OC)cc23)c1 [GSK114],Kinases covered,TNNI3K,TNNI3K
CC(=O)c1c(C)c2cnc(Nc3ccc(N4CCNCC4)cn3)nc2n(C2CCCC2)c1=O [PFE-PKIS 32],Kinases covered,TTK,TTK
CCS(=O)(=O)c1ccc(OC)c(Nc2ncc(-c3cccc(F)c3)o2)c1 [GW621970X],Kinases covered,YES,YES
